JMJD2A Tudor = inhibitors of human JMJD2A Tudor domain. O75164. AlphaScreen JMJD2A-Tudor / H3K4me3 peptide binding. Potency, µM (titrated, usually from 114 µM), for inactives: top-dose activity change, negative = inhibition, hits mostly inhibitors. hit rate 4.4% among 390,000. AID 504339; also: % is scaled to controls: 0 for no effect and ±100 for the full control effect; nearly all actives have a fitted effect of over 50% in size
GLS inh = glutaminase GLS (human) inhibition | O94925 | GLS enzymatic activity, qHTS titration | Potency, µM (titrated, usually from 45.5 µM), inactives show at the highest dose activity change, negative = inhibition, actives largely listed as inhibitors | hit rate 0.21% among 410,000; also: % is scaled to controls: 0 for no effect and ±100 for the full control effect
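Read-out is an Amplex red fluorescence increase coupled through glutamate oxidase and HRP, measured before and after 30 min room-temperature incubation. hKGA is in 45 mM KH2PO4 (pH 8.2) with 0.02% Tween-20; glutamine added as 1mM solution.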
G9a block = G9a (human) methyltransferase inhibition | Q96KQ7 | G9a H3K9 monomethylation, AlphaScreen, 2 h | Potency, µM (doses to about 102 µM), without a hit: at the top dose activity, negative = inhibition, hits mostly inhibitors | hit rate 8.8% among 350,000 | AID 504332; also: % is scaled to controls: 0 for no effect and ±100 for the full control effect; nearly all actives have a fitted effect of over 75% in size
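Methyltransferase reactions run at room temperature for 2 h (20 nM enzyme, 500 nM biotin-H3K9 peptide, 20 uM SAM) after a 15 min compound preincubation; product detected by AlphaScreen beads and anti-H3K9me1 antibody.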
L3MBTL1 block = blocks human L3MBTL1; Q9Y468; AlphaScreen L3MBTL1–H3K9me1 peptide binding; Potency, µM (highest dose often 57.1 µM), for inactives: at the highest dose activity, negative = inhibition, hits mostly inhibitors; hit rate 0.66% among 230,000; also: % is scaled to controls: 0 for no effect and ±100 for the full control effect; nearly all actives have a fitted effect of over 60% in size
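Displacement of a biotinylated histone H3(1-15) peptide monomethylated at Lys9 (75 nM) from L3MBTL1 (50 nM) was measured by AlphaScreen after a 30 min room-temperature compound incubation; cefsulodin titration served as intraplate control.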
BAZ2B block = BAZ2B (human) inhibition; Q9UIF8; AlphaScreen BAZ2B-H3K14Ac peptide displacement; Potency, µM (top dose mostly 114 µM), without a hit: at the highest dose activity change, negative = inhibition, actives largely listed as inhibitors; hit rate 4.4% among 360,000; AID 504333; also: % is scaled to controls: 0 for no effect and ±100 for the full control effect; nearly all actives have a fitted effect of over 60% in size
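Compounds, titrated to a top concentration of 110 uM, were incubated 30 min at room temperature with preformed BAZ2B/acetyl-K14 H3 peptide complex (50 nM each). Proximity signal was measured by AlphaScreen after 20 min with beads.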
HP1b binding inh = HP1-beta chromodomain-methylated histone interaction inhibition. P83916. AlphaScreen HP1-beta / biotin-H3K9me3 peptide binding. Potency, µM (highest dose often 114 µM), without a hit: top-dose activity change, negative = inhibition, actives largely listed as inhibitors. hit rate 0.56% among 390,000. AID 540317; also: nearly all actives have a fitted effect of over 70% in size
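AlphaScreen: HP1-beta (50 nM) preformed 30 min with biotin-H3(1-18)K9me3 peptide (50 nM) in PBS pH 7.4, 0.01% Tween-20. Compound added for 30 min at RT, then streptavidin donor/nickel chelate acceptor beads (10 ug/mL) for 30 min.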
Numbers without * were called inactive; ! = a repeat was not active; [ ] = remark or other dose. This is a sample that favours compounds with a hit; in the whole collection about 10% have one here. Calls follow the shape of the dose curve; as a rule, active = well fitted curve in the direction sought with a large enough effect; inconclusive = small, poorly fitted or top-dose-only effect, or another doubt; inactive = no such curve, though single readings can be large; an effect the other way counts as inactive or inconclusive. Potency is read from the fitted curve at half-maximal effect.

Results for CN(C(=O)CSc1nc2ccccc2n1CC(=O)N(C)C1CCCCC1)c1ccccc1 ?
JMJD2A Tudor: -17%; GLS inh: -9%; G9a block: 20%[59 µM]; BAZ2B block: -3%; HP1b binding inh: 31%

How did Cc1ccc(C)c(C2=NNC(=NCc3ccccc3)SC2)c1 do in these assays?
JMJD2A Tudor: -34%; GLS inh: -6%; G9a block: 35µM*; BAZ2B block: -33%; HP1b binding inh: -2%

How did Cc1cccc(C)c1OCC(=O)Nc1ncn[nH]1 do in these assays?
JMJD2A Tudor: inconclusive; GLS inh: -1%; G9a block: 14µM*!; BAZ2B block: 50µM*; HP1b binding inh: 29%

Results for Cc1nn(C)c2ncc(C(=O)c3ccccc3O)cc12 ?
JMJD2A Tudor: -12%; GLS inh: 8%; G9a block: inconclusive; BAZ2B block: 2%; HP1b binding inh: -1%

What do the screens show for `CCCn1ccc2c(OCC(=O)Nc3ccc(OC)c(OC)c3)cccc2c1=O`?
JMJD2A Tudor: -13%; GLS inh: 5%; G9a block: -4%[59 µM]; BAZ2B block: -14%; HP1b binding inh: 11%

Results for COc1cccc2c1OC(=O)CC2c1ccc(C)cc1 (stereo not given) ?
G9a block: 6%

How did O=C(NCCc1csc(-c2cccnc2)n1)c1ccc(Br)o1 do in these assays?
JMJD2A Tudor: -18%; GLS inh: -1%; G9a block: 20µM*; L3MBTL1 block: -9%; BAZ2B block: 2%; HP1b binding inh: 56%

How did C=CCc1cccc(OC)c1OCCOCCn1ccnc1 do in these assays?
JMJD2A Tudor: 5µM*; GLS inh: -2%; G9a block: inconclusive; L3MBTL1 block: -13%; BAZ2B block: 35µM*; HP1b binding inh: inconclusive

How did CCS(=O)(=O)Nc1c(C(=O)O)[nH]c2ccccc12 do in these assays?
JMJD2A Tudor: 89µM*; GLS inh: -20%; G9a block: 50µM*; L3MBTL1 block: -3%; BAZ2B block: -31%; HP1b binding inh: -6%

What do the screens show for `O=c1n(Cc2ccc(F)cc2Cl)c2ccccc2c2nc(-c3ccccc3)nn12`?
JMJD2A Tudor: -8%; GLS inh: -10%; G9a block: 8%[59 µM]; BAZ2B block: -9%; HP1b binding inh: 10%

Results for O=C(N/C=C/c1ccco1)OCc1ccccc1 ?
JMJD2A Tudor: -31%; GLS inh: -16%; G9a block: 50µM*; L3MBTL1 block: -12%; BAZ2B block: inconclusive; HP1b binding inh: 35%

How did COc1ccccc1-n1c(SCC(=O)Nc2ccc(F)cc2)nc2c(c1=O)SCC2 do in these assays?
JMJD2A Tudor: -19%; GLS inh: 1%; G9a block: 50µM*; L3MBTL1 block: -2%; BAZ2B block: -29%; HP1b binding inh: 19%

Results for CCCC(=O)OCC(=O)Nc1ccc2c(c1)OCO2 ?
JMJD2A Tudor: -1%; GLS inh: 2%; G9a block: -16%; L3MBTL1 block: 11%; BAZ2B block: -2%; HP1b binding inh: 14%

What do the screens show for `Cc1ccc(S(=O)(=O)c2c(O)cc(C)c(NS(=O)(=O)c3ccc(Cl)cc3)c2C)cc1`?
JMJD2A Tudor: -23%; GLS inh: 0%; G9a block: -20%[59 µM]; BAZ2B block: inconclusive; HP1b binding inh: 1%

How did Cc1ccc(S(=O)(=O)N2CCCOC2CNC(=O)C(=O)NCCCn2ccnc2)cc1 (stereo not given) do in these assays?
JMJD2A Tudor: -23%; GLS inh: -16%; G9a block: -27%[59 µM]; L3MBTL1 block: -11%; BAZ2B block: 50µM*; HP1b binding inh: 21%

How did Cc1cc(-n2c(C)nc3ccccc3c2=O)ccc1NC(=O)c1ccc(C)c([N+](=O)[O-])c1 do in these assays?
JMJD2A Tudor: -16%; GLS inh: -14%; G9a block: 3%[59 µM]; BAZ2B block: inconclusive; HP1b binding inh: 19%

Results for CCc1cc2c(cc3c(=O)n(CC(=O)N4CCCCC4)nc(CC)n32)s1 ?
JMJD2A Tudor: -10%; GLS inh: -3%; G9a block: 3%[59 µM]; BAZ2B block: 2%; HP1b binding inh: 23%

What do the screens show for `O=C1CCc2nc3ccccc3c(=O)n2N1`?
JMJD2A Tudor: inconclusive; GLS inh: 4%; G9a block: -50%[12.7 µM]; L3MBTL1 block: 22%; BAZ2B block: 56µM*; HP1b binding inh: 27%
